Measurements: PubChem BioAssay (NCATS)
Records with an inconclusive call do not appear. Entries that show only a call come without a potency. A number with no mark means an inactive call. Active and inactive are the calls of the source. Calls come from the whole dose curve; as a rule, active = well fitted cell-killing curve with a large enough effect; inconclusive = small, poorly fitted or top-dose-only effect, or effect the other way; inactive = no such curve, though single readings can be large or run the other way.

Legend:
[1] = Quantitative High-Throughput drug screen in 47 multiple myeloma cell lines against the NCATS MIPE library collection: LP1_DSMZ cell viability assay (AID 1918982); note: nearly all actives have a fitted effect of over 35% in size; note: potency is the fitted concentration of half-maximal effect
Outline: (§1)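 ATP-based CellTiter-Glo luminescence after 48 h drug exposure (37 °C, 5% CO2) of 500 myeloma cells per well. DMSO-only wells set 100% viability, media-only wells 0%; MIPE 4.0 library added by pin tool.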

[2] = Quantitative High-Throughput drug screen in 47 multiple myeloma cell lines against the NCATS MIPE library collection: KMS28PE_JCRB cell viability assay (AID 1918983); note: nearly all actives have a fitted effect of over 35% in size; note: potency is the fitted concentration of half-maximal effect
Outline: as §1

[3] = Quantitative High-Throughput drug screen in 47 multiple myeloma cell lines against the NCATS MIPE library collection: OPM1_PLB cell viability assay (AID 1918989); note: nearly all actives have a fitted effect of over 40% in size; note: potency is the fitted concentration of half-maximal effect
Outline: as §1

[4] = Quantitative High-Throughput drug screen in 47 multiple myeloma cell lines against the NCATS MIPE library collection: U266_ATCC cell viability assay (AID 1919864); note: nearly all actives have a fitted effect of over 35% in size; note: potency is the fitted concentration of half-maximal effect
Outline: as §1

[5] = Quantitative High-Throughput drug screen in 47 multiple myeloma cell lines against the NCATS MIPE library collection: XG1_PLB cell viability assay (AID 1919866); note: nearly all actives have a fitted effect of over 35% in size; note: potency is the fitted concentration of half-maximal effect
Outline: as §1

[6] = Quantitative High-Throughput drug screen in 47 multiple myeloma cell lines against the NCATS MIPE library collection: OPM2_DSMZ cell viability assay (AID 1919872); note: nearly all actives have a fitted effect of over 30% in size; note: potency is the fitted concentration of half-maximal effect
Outline: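 qHTS of the MIPE 4.0 collection: 500 myeloma cells/well, 48 h drug exposure at 37C in 5% CO2, then CellTiter-Glo for 5 min at room temperature before luminescence reading.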

[7] = Quantitative High-Throughput drug screen in 47 multiple myeloma cell lines against the NCATS MIPE library collection: SKMM1_PLB cell viability assay (AID 1919863); conditions: SKMM1 myeloma viability, CellTiter-Glo ATP, 48 h; viability: stronger effect = lower value; note: nearly all actives have a fitted effect of over 35% in size; note: potency is the fitted concentration of half-maximal effect; for viability: series mostly up to about 46 µM
Outline: as §1

[8] = Quantitative High-Throughput drug screen in 47 multiple myeloma cell lines against the NCATS MIPE library collection: XG6_PLB cell viability assay (AID 1919865); note: nearly all actives have a fitted effect of over 40% in size; note: potency is the fitted concentration of half-maximal effect
Outline: as §1

[9] = Quantitative High-Throughput drug screen in 47 multiple myeloma cell lines against the NCATS MIPE library collection: VP6_DJ cell viability assay (AID 1919867); note: nearly all actives have a fitted effect of over 40% in size; note: potency is the fitted concentration of half-maximal effect
Outline: as §1

[10] = Quantitative High-Throughput drug screen in 47 multiple myeloma cell lines against the NCATS MIPE library collection: RPMI8226_ATCC cell viability assay (AID 1919871); note: nearly all actives have a fitted effect of over 30% in size
Outline: as §1

[11] = Quantitative High-Throughput drug screen in 47 multiple myeloma cell lines against the NCATS MIPE library collection: KMS11_JCRBsus cell viability assay (AID 1919873); note: nearly all actives have a fitted effect of over 50% in size; note: potency is the fitted concentration of half-maximal effect
Outline: as §1

[12] = Quantitative High-Throughput drug screen in 47 multiple myeloma cell lines against the NCATS MIPE library collection: KMS28BM_JCRB cell viability assay (AID 1919874); note: nearly all actives have a fitted effect of over 35% in size; note: potency is the fitted concentration of half-maximal effect
Outline: as §1

[13] = Quantitative High-Throughput drug screen in 47 multiple myeloma cell lines against the NCATS MIPE library collection: KMS34_JCRB cell viability assay (AID 1918985); note: nearly all actives have a fitted effect of over 40% in size; note: potency is the fitted concentration of half-maximal effect
Outline: as §1

[14] = Quantitative High-Throughput drug screen in 47 multiple myeloma cell lines against the NCATS MIPE library collection: PE2_PLB cell viability assay (AID 1919869); note: nearly all actives have a fitted effect of over 35% in size; note: potency is the fitted concentration of half-maximal effect
Outline: as §1

[15] = Quantitative High-Throughput drug screen in 47 multiple myeloma cell lines against the NCATS MIPE library collection: OCIMY7_PLB cell viability assay (AID 1918987); note: nearly all actives have a fitted effect of over 65% in size; note: potency is the fitted concentration of half-maximal effect
Outline: as §1

[16] = Quantitative High-Throughput drug screen in 47 multiple myeloma cell lines against the NCATS MIPE library collection: OCIMY5_PLB cell viability assay (AID 1918988); note: nearly all actives have a fitted effect of over 65% in size; note: potency is the fitted concentration of half-maximal effect
Outline: as §1

[17] = Quantitative High-Throughput drug screen in 47 multiple myeloma cell lines against the NCATS MIPE library collection: PCM6_Riken cell viability assay (AID 1919870); note: nearly all actives have a fitted effect of over 30% in size; note: potency is the fitted concentration of half-maximal effect
Outline: as §1

[18] = Quantitative High-Throughput drug screen in 47 multiple myeloma cell lines against the NCATS MIPE library collection: L363_DSMZ cell viability assay (AID 1918984); note: nearly all actives have a fitted effect of over 40% in size; note: potency is the fitted concentration of half-maximal effect
Outline: as §1

| SMILES | Potency [1] | Potency [2] | Potency [3] | Potency [4] | Potency [5] | Potency [6] | viability [7] [%] | Potency [8] | Potency [9] | Potency [10] | Potency [11] | Potency [12] | Potency [13] | Potency [14] | Potency [15] | Potency [16] | Potency [17] | Potency [18] | Potency [7] |
| --- | --- | --- | --- | --- | --- | --- | --- | --- | --- | --- | --- | --- | --- | --- | --- | --- | --- | --- | --- |
| CCC[C@@H]1C[C@@H](C(=O)N[C@@H]([C@H]2O[C@H](SC)[C@H](O)[C@@H](O)[C@H]2O)[C@@H](C)O)N(C)C1 | inactive | inactive | inactive | inactive | inactive | inactive |  |  |  |  |  |  |  |  |  |  |  |  |  |
| Nc1nc(OCc2ccccc2)c2[nH]cnc2n1 | inactive | inactive |  |  | 13.2 µM (active) | inactive | 128 | 16.6 µM (active) | 7.43 µM (active) | inactive | inactive | inactive |  |  |  |  |  |  |  |
| N=C(N=C(N)N)N1CCOCC1 | inactive | inactive |  | 18.7 µM (active) |  | inactive |  |  | inactive |  | inactive | inactive | inactive | inactive |  |  |  |  |  |
| Nc1ccc(S(N)(=O)=O)cc1 | inactive | inactive | inactive | inactive | inactive | inactive | 120 | inactive |  | inactive | inactive | inactive |  | inactive | inactive | inactive |  |  |  |
| CCOC(=O)C1=C[C@@H](OC(CC)CC)[C@H](NC(C)=O)[C@@H](N)C1 | inactive | inactive | inactive |  | inactive | inactive |  | inactive | inactive | inactive | inactive | inactive | inactive | inactive |  |  | inactive |  |  |
| Cc1ncc([N+](=O)[O-])n1CC(C)O (stereo not drawn) | inactive | inactive |  |  | 10.5 µM (active) | inactive | 126 |  | 18.7 µM (active) |  | inactive | inactive |  |  |  |  |  |  |  |
| CNC[C@@H](O)[C@@H](O)[C@H](O)[C@H](O)CO | inactive | inactive | inactive | inactive | inactive | inactive |  | inactive |  | inactive |  | inactive | inactive |  |  |  | inactive |  |  |
| CN1CCC(=C2c3ccccc3CCc3sccc32)CC1 | inactive | inactive |  |  | 18.7 µM (active) | inactive | 99.6 | inactive |  |  |  | 10.5 µM (active) | inactive | inactive |  | inactive |  |  |  |
| CC(C)[C@H](N)C(=O)OCCOCn1cnc2c(=O)[nH]c(N)nc21 | inactive | 14.8 µM (active) | inactive | inactive |  | inactive |  |  |  |  |  |  |  | inactive |  |  | inactive |  |  |
| C=C(c1ccc(C(=O)O)cc1)c1cc2c(cc1C)C(C)(C)CCC2(C)C | inactive | inactive |  | inactive |  | inactive |  | inactive |  | inactive | inactive | inactive | inactive |  |  |  | inactive |  |  |
| O=C(O)CCNC(=O)c1ccc(N=Nc2ccc(O)c(C(=O)O)c2)cc1 | inactive | inactive |  | 13.2 µM (active) | inactive | inactive |  | inactive | inactive | inactive | inactive | inactive | inactive | inactive |  |  | inactive |  |  |
| COC(=O)C1=C(C)NC(C)=C(C(=O)OC(C)C)C1c1cccc2nonc12 (stereo not drawn) | inactive | 18.7 µM (active) |  | 3.72 µM (active) | 11.8 µM (active) | inactive |  | 5.9 µM (active) | 26.4 µM (active) |  |  |  |  | 20.9 µM (active) | 6.62 µM (active) | inactive | 26.4 µM (active) |  |  |
| CN1C(C(=O)Nc2ccccn2)=C(O)c2sccc2S1(=O)=O | inactive |  | inactive | inactive | inactive | inactive |  |  |  |  |  |  | inactive | inactive |  | 6.62 µM (active) | inactive |  |  |
| CCCCN(CCCC)CCC(O)c1cc2c(Cl)cc(Cl)cc2c2cc(C(F)(F)F)ccc12 (stereo not drawn) |  | 23.5 µM (active) |  | inactive | 18.7 µM (active) | inactive |  |  | 18.7 µM (active) |  | inactive | inactive |  |  |  | 11.8 µM (active) |  | inactive |  |
| CN(C)CCc1c[nH]c2ccc(Cn3cncn3)cc12 | inactive |  |  | inactive | inactive | inactive | 127 |  | 2.09 µM (active) | inactive | inactive | inactive | inactive | inactive |  |  | inactive |  |  |
| CC(=O)N1CCN(c2ccc(OC[C@H]3CO[C@](Cn4ccnc4)(c4ccc(Cl)cc4Cl)O3)cc2)CC1 |  | 6.62 µM (active) |  |  | 13.2 µM (active) | 18.7 µM (active) |  |  | 11.8 µM (active) |  | 18.7 µM (active) |  | 13.2 µM (active) | 14.8 µM (active) |  | 18.7 µM (active) |  | inactive |  |
| S=c1nc[nH]c2nc[nH]c12 | 10.5 µM (active) |  | 1.66 µM (active) |  | 1.66 µM (active) |  | 104 | 2.35 µM (active) | 5.26 µM (active) |  |  | 1.18 µM (active) |  | 4.18 µM (active) |  |  | 5.9 µM (active) |  |  |
| O=C(NC(Cc1cc(=O)[nH]c2ccccc12)C(=O)O)c1ccc(Cl)cc1 (stereo not drawn) | inactive |  | inactive |  | 23.5 µM (active) | inactive | 118 | 26.4 µM (active) |  |  | inactive | inactive |  | inactive |  | 14.8 µM (active) |  |  |  |
| N=C(N)c1ccc2cc(OC(=O)c3ccc(N=C(N)N)cc3)ccc2c1 | inactive |  |  |  | inactive | 10.5 µM (active) |  | inactive | 5.26 µM (active) |  |  | 5.9 µM (active) | 6.62 µM (active) | 10.5 µM (active) |  | 18.7 µM (active) | inactive |  | 8.33 µM (active) |
| COc1cc(Nc2c(C#N)cnc3cc(OCCCN4CCN(C)CC4)c(OC)cc23)c(Cl)cc1Cl |  | 18.7 µM (active) |  | 23.5 µM (active) | 2.96 µM (active) |  |  | 1.32 µM (active) | 1.05 µM (active) |  | 18.7 µM (active) | 18.7 µM (active) | 16.6 µM (active) | 3.72 µM (active) | 0.743 µM (active) | 18.7 µM (active) | 1.87 µM (active) | 1.66 µM (active) |  |
| CC1=C(C(=O)O)N2C(=O)[C@@H](NC(=O)[C@H](N)C3=CCC=CC3)[C@H]2SC1 | inactive |  | inactive |  | inactive | inactive |  |  |  | inactive | inactive | inactive | inactive | inactive |  | inactive |  |  |  |
| O=C1NC(=O)C(c2ccccc2[N+](=O)[O-])=C1Nc1ccc(O)c(Cl)c1 | inactive |  | inactive | inactive | 8.33 µM (active) | inactive | 110 | 6.62 µM (active) |  |  |  |  |  |  |  |  | 18.7 µM (active) | inactive |  |
| CC1Cc2ccccc2N1NC(=O)c1ccc(Cl)c(S(N)(=O)=O)c1 (stereo not drawn) | inactive |  | inactive | 6.62 µM (active) | inactive | inactive |  |  |  | inactive | inactive | 1.05 µM (active) | inactive | inactive |  |  | inactive |  |  |
| Cc1cccc(-c2[nH]ncc2-c2ccc3ncccc3n2)n1 |  | inactive |  | inactive |  | inactive |  |  | inactive |  |  |  | inactive |  |  |  |  | inactive |  |
| COc1ccc2cc([C@H](C)C(=O)O)ccc2c1 | inactive |  |  | inactive |  | inactive | 105 | inactive |  | inactive |  | inactive | inactive | inactive | 33.2 µM (active) | 20.9 µM (active) |  |  |  |
| Clc1ccc(C(Cn2ccnc2)OCc2ccc(Sc3ccccc3)cc2)c(Cl)c1 (stereo not drawn) | 23.5 µM (active) |  |  | inactive | 23.5 µM (active) |  |  |  | 20.9 µM (active) |  |  | 20.9 µM (active) |  | 20.9 µM (active) | 26.4 µM (active) | 26.4 µM (active) | 18.7 µM (active) | 20.9 µM (active) |  |
| COc1ccccc1N1CCN(CCN(C(=O)C2CCCCC2)c2ccccn2)CC1 | inactive |  | inactive |  | 7.43 µM (active) | inactive | 126 | 1.48 µM (active) | 5.9 µM (active) | inactive | inactive | inactive | inactive |  | 7.43 µM (active) |  |  |  |  |
